PubChem BioAssay AID1159580 (chemical genetic matrix, 2015)
Hit rate of the full screen: of about 5,500 compounds, about 2,000 (36%) were called active. Inconclusive results (about 18%) are left out. No stated cut-off is given here; in the data, active means normalized growth mostly below about 0.91 (no sharp cut-off); inconclusive means no clear call, values can overlap the other calls; inactive means mostly above about 0.92. The list shows a part of the results.

Assay: chemical genetic growth profiling, strain panel (AID 1159580);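 further: tested at 20 µM; growth read once vehicle control cultures reached saturation at 30 °C; 1 = growth at the plate median or of vehicle wells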
Settings: S. cerevisiae deletion strains, growth OD

Measured: normalized growth

COc1ccc2c(c1)OCC(Cc1ccc(O)c(OC)c1)C2=O (stereo not given)
inactive: locus YAL021C, strain ccr4, stronger effect = lower value 0.982 | locus YAL026C, strain drs2, stronger effect = lower value 0.982 | locus YAL030W, strain snc1, stronger effect = lower value 0.968 | locus YBL061C, strain skt5, stronger effect = lower value 0.978 | locus YBR009C, strain hhf1, stronger effect = lower value 0.972 | locus YBR023C, strain chs3, stronger effect = lower value 0.97 | locus YBR171W, strain sec66, stronger effect = lower value 0.969 | locus YBR231C, strain swc5, stronger effect = lower value 0.971 | locus YBR279W, strain paf1, stronger effect = lower value 0.982 | locus YCL011C, strain gbp2, stronger effect = lower value 0.953 | locus YCL016C, strain dcc1, stronger effect = lower value 0.97 | locus YCL061C, strain MRC1, stronger effect = lower value 0.971 | locus YCL069W, strain vba3, stronger effect = lower value 0.979 | locus YCR088W, strain abp1, stronger effect = lower value 0.965 | locus YDL005C, strain med2, stronger effect = lower value 0.965 | locus YDL040C, strain nat1, stronger effect = lower value 0.972 | locus YDR001C, strain nth1, stronger effect = lower value 0.967 | locus YDR069C, strain doa4, stronger effect = lower value 0.963 | locus YDR137W, strain rgp1, stronger effect = lower value 0.922 | locus YDR159W, strain sac3, stronger effect = lower value 0.957 | locus YDR195W, strain ref2 0.958 | locus YDR297W, strain sur2, stronger effect = lower value 0.98 | locus YDR334W, strain swr1, stronger effect = lower value 0.949 | locus YDR335W, strain msn5, stronger effect = lower value 0.985 | locus YDR392W, strain spt3, stronger effect = lower value 0.882 | locus YEL003W, strain gim4, stronger effect = lower value 0.98 | locus YEL037C, strain rad23, stronger effect = lower value 0.97 | locus YEL061C, strain CIN8 (second series), stronger effect = lower value 0.977 | locus YER015W, strain faa2, stronger effect = lower value 0.974 | locus YER016W, strain bim1, stronger effect = lower value 0.969 | locus YER111C, strain swi4, stronger effect = lower value 0.999 | locus YER155C, strain BEM2 (second series), stronger effect = lower value 0.974 | locus YFR010W, strain ubp6, stronger effect = lower value 0.949 | locus YGL167C, strain pmr1, stronger effect = lower value 0.974 | locus YGL173C, strain kem1, stronger effect = lower value 0.973 | locus YGL227W, strain vid30, stronger effect = lower value 0.979 | locus YGL240W, strain doc1, stronger effect = lower value 0.96 | locus YGL253W, strain hxk2, stronger effect = lower value 0.974 | locus YHR013C, strain ard1, stronger effect = lower value 1 | locus YHR027C, strain rpn1, stronger effect = lower value 0.963 | locus YHR030C, strain SLT2, stronger effect = lower value 1.03 | locus YHR079C, strain IRE1, stronger effect = lower value 1.03 | locus YHR142W, strain chs7, stronger effect = lower value 0.943 | locus YJL092W, strain hpr5, stronger effect = lower value 0.932 | locus YJL095W, strain BCK1 (second series), stronger effect = lower value 0.98 | locus YJL095W, strain BCK1, stronger effect = lower value 1.05 | locus YJL115W, strain asf1, stronger effect = lower value 0.951 | locus YJL129C, strain trk1, stronger effect = lower value 0.943 | locus YJL154C, strain vps35, stronger effect = lower value 0.973 | locus YJL164C, strain tpk1, stronger effect = lower value 0.968 | locus YJL166W, strain qcr8, stronger effect = lower value 0.991 | locus YJL187C, strain SWE1, stronger effect = lower value 0.998 | locus YJR066W, strain TOR1, stronger effect = lower value 0.966 | locus YKL160W, strain elf1, stronger effect = lower value 0.985 | locus YKR026C, strain gcn3, stronger effect = lower value 0.967 | locus YKR091W, strain srl3, stronger effect = lower value 0.965 | locus YLL001W, strain dnm1, stronger effect = lower value 0.954 | locus YLL026W, stronger effect = lower value 0.975 | locus YLL041C, strain sdh2, stronger effect = lower value 0.966 | locus YLR027C, strain aat2, stronger effect = lower value 0.964 | locus YLR113W, strain HOG1, stronger effect = lower value 0.979 | locus YLR221C, strain rsa3, stronger effect = lower value 0.982 | locus YLR258W, strain gsy2, stronger effect = lower value 0.961 | locus YLR262C, strain YPT6 (second series), stronger effect = lower value 0.949 | locus YLR320W, strain mms22, stronger effect = lower value 0.983 | locus YLR342W, strain FKS1, stronger effect = lower value 0.979 | locus YLR357W, strain rsc2, stronger effect = lower value 0.965 | locus YLR370C, strain arc18, stronger effect = lower value 0.948 | locus YLR384C, strain iki3, stronger effect = lower value 0.981 | locus YML120C, strain ndi1, stronger effect = lower value 0.971 | locus YMR058W, strain fet3, stronger effect = lower value 0.964 | locus YMR125W, strain sto1, stronger effect = lower value 0.948 | locus YMR129W, stronger effect = lower value 0.974 | locus YMR205C, strain PFK2, stronger effect = lower value 0.974 | locus YMR231W, strain pep5, stronger effect = lower value 0.99 | locus YNL071W, strain lat1, stronger effect = lower value 0.986 | locus YNL183C, strain NPR1, stronger effect = lower value 0.964 | locus YNL209W, strain ssb2, stronger effect = lower value 0.988 | locus YNL248C, strain rpa49, stronger effect = lower value 0.971 | locus YNL322C, strain KRE1 (second series), stronger effect = lower value 0.977 | locus YNR049C, strain mso1, stronger effect = lower value 0.965 | locus YOR001W, strain rrp6, stronger effect = lower value 0.982 | locus YOR070C, strain gyp1, stronger effect = lower value 0.993 | locus YOR080W, strain dia2, stronger effect = lower value 0.97 | locus YOR083W, strain WHI5, stronger effect = lower value 0.971 | locus YOR106W, strain vam3, stronger effect = lower value 0.952 | locus YOR231W, strain MKK1, stronger effect = lower value 1.06 | locus YOR265W, strain rbl2, stronger effect = lower value 0.975 | locus YOR270C, strain vph1, stronger effect = lower value 0.951 | locus YOR290C, strain snf2, stronger effect = lower value 0.965 | locus YPL051W, strain arl3, stronger effect = lower value 0.983 | locus YPL078C, strain atp4, stronger effect = lower value 0.978 | locus YPL106C, strain sse1, stronger effect = lower value 0.914 | locus YPL240C, strain hsp82, stronger effect = lower value 0.957 | locus YPL256C, strain CLN2, stronger effect = lower value 1.03
